# Values joined by “and” are separate entries in the source; they are usually repeats but may differ in a detail not shown here. Equal entries are not always repeated. Inconclusive results are not listed. A call without a number means that no potency is given here. Active and inactive are the calls of the source. The call rests on the fitted dose curve; in most records, active means well fitted curve in the direction sought with a large enough effect; inconclusive means small, poorly fitted or top-dose-only effect, or another doubt; inactive means no such curve, though single readings can be large; an effect the other way counts as inactive or inconclusive.
# What was measured:
# [1] = Confirmatory screen GU Rhodamine qHTS for Zika virus inhibitors qHTS (AID 1347157); conditions: purified enzyme assay, Rhodamine110 substrate fluorescence, 15 min; further: potency means the concentration at half of the fitted maximal effect; nearly all actives have a fitted effect of over 70% in size
# Summary of the method: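 Buffer 10 mM Tris-HCl pH 8.0, 0.01% Tween 20. Unlinked protease 25 nM; compound preincubation 15 min, RT, protected from light. Substrate Rhod110, 1.5 microM; ~15% conversion in 15 min.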
# [2] = test system: Zika virus NS2B-NS3 protease (linked); assay: 384 well plate NINDS AMC confirmatory qHTS for Zika virus inhibitors (AID 1347163); conditions: Recombinant NS2B-NS3 protease, Ac-VKTGKR-AMC fluorescence; series mostly up to 100 µM; further: potency means the concentration at half of the fitted maximal effect; nearly all actives have a fitted effect of over 50% in size
# Summary of the method: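 Fluorescence at 355/460 nm was read after 25 minutes of cleavage of 30 microM Ac-VKTGKR-AMC at room temperature, in the dark. Before substrate addition, compounds (up to 1 mM final) sat ~15 minutes with 5, 30 or 60 nM linked protease. Signals were normalized to no-enzyme and no-inhibitor wells.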
# [3] = ZIKV-mCherry secondary qHTS for Zika virus inhibitors (AID 1347158); conditions: Vero cells, ZIKV-mCherry infection imaging, 48-72 h; series mostly up to 49.2 µM; further: top concentration of the series differs between compounds
# Summary of the method: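 Percent infection is the share of Hoechst-identified Vero nuclei with mCherry signal above 450 RFU (3 SD over negative controls). Cells were infected with recombinant ZIKV-mCherry at MOI 1 after compound addition and imaged 48–72 h later.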
# [4] = test system: Zika virus NS2B-NS3 protease; assay: Primary screen GU AMC qHTS for Zika virus inhibitors (AID 1347154); conditions: Zika NS2B-NS3 unlinked protease, AMC fluorogenic substrate; series mostly up to 54.1 µM; further: nearly all actives have a fitted effect of over 70% in size
# Summary of the method: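 Unlinked Zika NS2B hydrophilic domain–NS3 protease complex at 25 nM in 10 mM Tris-HCl pH 8.0, 0.01% Tween 20, with an AMC peptide substrate. Fluorescence change (340/450 nm) over 15 min at room temperature, normalized to controls, fitted to 4-parameter Hill.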
# [5] = target: Lysine-specific demethylase 5B (Homo sapiens) (UniProt Q9UGL1); assay: Optimization screen for KDM5B Histone Demethylases FDH coupled qHTS against the LOPAC library (AID 1347166); conditions: KDM5B demethylation, FDH-coupled NADH fluorescence (FDH is formaldehyde dehydrogenase); series mostly up to 57.5 µM
# Chain of Lysine-specific demethylase 5B (Homo sapiens) (Q9UGL1 whole entry, looked up): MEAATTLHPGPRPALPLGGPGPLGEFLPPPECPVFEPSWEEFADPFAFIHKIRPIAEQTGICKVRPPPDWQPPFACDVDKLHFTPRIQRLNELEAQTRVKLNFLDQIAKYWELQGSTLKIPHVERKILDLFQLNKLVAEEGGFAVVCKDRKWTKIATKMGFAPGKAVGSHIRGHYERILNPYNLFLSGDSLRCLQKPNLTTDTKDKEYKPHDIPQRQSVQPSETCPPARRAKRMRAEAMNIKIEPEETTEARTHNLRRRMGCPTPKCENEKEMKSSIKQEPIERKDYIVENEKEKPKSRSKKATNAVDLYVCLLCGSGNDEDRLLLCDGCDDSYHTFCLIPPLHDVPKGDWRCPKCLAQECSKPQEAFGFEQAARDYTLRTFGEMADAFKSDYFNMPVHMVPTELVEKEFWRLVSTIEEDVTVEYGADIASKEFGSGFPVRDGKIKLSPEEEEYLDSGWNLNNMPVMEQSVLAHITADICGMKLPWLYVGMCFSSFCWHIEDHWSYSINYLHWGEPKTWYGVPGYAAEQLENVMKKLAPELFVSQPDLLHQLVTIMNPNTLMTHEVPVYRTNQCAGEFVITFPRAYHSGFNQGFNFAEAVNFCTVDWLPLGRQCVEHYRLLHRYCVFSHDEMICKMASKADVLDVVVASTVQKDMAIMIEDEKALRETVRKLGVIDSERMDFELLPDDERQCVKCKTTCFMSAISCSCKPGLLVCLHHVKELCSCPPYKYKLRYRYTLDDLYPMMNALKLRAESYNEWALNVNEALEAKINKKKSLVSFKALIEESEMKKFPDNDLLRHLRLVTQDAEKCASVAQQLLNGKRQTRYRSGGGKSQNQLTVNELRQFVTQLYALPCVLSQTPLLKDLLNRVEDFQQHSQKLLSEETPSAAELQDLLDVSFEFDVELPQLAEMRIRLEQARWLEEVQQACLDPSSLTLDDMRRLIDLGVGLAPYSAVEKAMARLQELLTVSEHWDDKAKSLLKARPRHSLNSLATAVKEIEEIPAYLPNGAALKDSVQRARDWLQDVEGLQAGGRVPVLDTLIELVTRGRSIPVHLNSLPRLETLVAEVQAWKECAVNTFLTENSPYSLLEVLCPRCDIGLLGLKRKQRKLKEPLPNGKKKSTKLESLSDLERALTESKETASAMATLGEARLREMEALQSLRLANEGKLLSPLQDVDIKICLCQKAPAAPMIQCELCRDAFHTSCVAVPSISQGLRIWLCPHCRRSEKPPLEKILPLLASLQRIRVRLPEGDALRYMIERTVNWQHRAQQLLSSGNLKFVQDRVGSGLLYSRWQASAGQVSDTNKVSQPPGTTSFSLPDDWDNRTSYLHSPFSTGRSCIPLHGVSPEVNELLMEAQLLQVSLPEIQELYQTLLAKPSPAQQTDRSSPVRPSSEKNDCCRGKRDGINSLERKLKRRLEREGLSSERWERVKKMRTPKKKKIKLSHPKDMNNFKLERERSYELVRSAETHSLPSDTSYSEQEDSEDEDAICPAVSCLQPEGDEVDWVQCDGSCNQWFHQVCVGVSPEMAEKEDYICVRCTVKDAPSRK
# Summary of the method: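 KDM5BDeltaAP (200nM final) in 50mM HEPES pH 7.5, 0.01% Tween-20 was preincubated with compound for 10 min at room temperature. A substrate mix of 12.5uM H3K4Me3, 25uM a-ketoglutarate, ascorbate, Fe2+, NAD+ and formaldehyde dehydrogenase was then added. NADH fluorescence (340/450 nm) was read initially and after 30 min.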
# [6] = Vero cells viability qHTS for Zika virus inhibitors (AID 1347167); conditions: cytotoxicity counter-screen (Zika); series mostly up to 45.9 µM
# Summary of the method: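 qHTS titration; 24-48 h compound exposure, 37 degrees C/5% CO2; DMEM, 4% FBS; CellTiter Glo ATP luminescence.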
# [7] = Confirmatory screen NINDS Rhodamine qHTS for Zika virus inhibitors (AID 1347161); conditions: purified enzyme assay, Rhodamine110 substrate fluorescence, 15 min; series mostly up to 114 µM;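 further: purified Zika NS2B-NS3 protease with linked NS2B cofactor domain and Rhodamine110 peptide substrate; nearly all actives have a fitted effect of over 60% in size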
# Summary of the method: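 Purified NS2B-NS3 protease with the NS2B hydrophilic domain joined by a flexible linker (25 nM) in 10 mM Tris-HCl pH 8.0, 0.01% Tween 20, preincubated 15 min at RT with compound; Rhodamine110 peptide substrate 1.5 µM; fluorescence change over 15 min; 4-parameter Hill fit.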
structure (smiles),measurement,setting,value
Cc1ccc(C(=O)Nc2ccc(S(=O)(=O)O)c3cc(S(=O)(=O)O)cc(S(=O)(=O)O)c23)cc1NC(=O)c1cccc(NC(=O)Nc2cccc(C(=O)Nc3cc(C(=O)Nc4ccc(S(=O)(=O)O)c5cc(S(=O)(=O)O)cc(S(=O)(=O)O)c45)ccc3C)c2)c1,Potency,[1],2.82 µM (active) and 2 µM (active) and 2.24 µM (active)
same,Potency,[2],7.94 µM (active)
O=c1c(O)c(-c2ccc(O)c(O)c2)oc2cc(O)cc(O)c12,outcome,[3],inactive
O=C(Nc1ccc([N+](=O)[O-])cc1Cl)c1cc(Cl)ccc1O,Potency,[2],20 µM (active)
CC(COc1ccccc1)N(CCCl)Cc1ccccc1 (centres undefined),Potency,[4],inactive
same,outcome,[5],inactive
CN1CCN(C2=Nc3cc(Cl)ccc3Nc3ccccc32)CC1,Potency,[4],inactive
same,outcome,[5],inactive
COc1ccc(C2CNC(=O)C2)cc1OC1CCCC1 (centres undefined),Potency,[4],inactive
same,outcome,[5],inactive
COc1cc2c(c(OC)c1OC)-c1ccc(OC)c(=O)cc1[C@@H](NC(C)=O)CC2,Potency,[4],inactive
same,outcome,[5],inactive
Fc1ccc([C@@H]2CCNC[C@H]2COc2ccc3c(c2)OCO3)cc1,Potency,[4],inactive
same,outcome,[5],inactive
O=c1c(-c2ccc(O)cc2)coc2cc(O)cc(O)c12,Potency,[4],inactive
same,outcome,[5],inactive
CC12CC3CC(C)(C1)CC(N)(C3)C2,Potency,[4],inactive
same,outcome,[5],inactive
NC(=O)OCC(COC(N)=O)c1ccccc1,Potency,[4],inactive
same,outcome,[5],inactive
CN1CCN(CCCN2c3ccccc3Sc3ccc(Cl)cc32)CC1,Potency,[4],inactive
same,outcome,[5],inactive
O=C(C1CCCCC1)N1CC(=O)N2CCc3ccccc3C2C1 (centres undefined),Potency,[4],inactive
same,outcome,[5],inactive
O=C1c2c(O)ccc(O)c2C(=O)c2c(NCCNCCO)ccc(NCCNCCO)c21,Potency,[4],inactive
same,outcome,[5],inactive
COc1ccccc1N1CCN(CC(O)COc2cccc3ccccc23)CC1 (centres undefined),Potency,[4],inactive
same,outcome,[5],inactive
CCOC(=O)C(C)(C)Oc1ccc(Cl)cc1,Potency,[4],inactive
same,outcome,[5],inactive
Clc1ccc2nsnc2c1NC1=NCCN1,Potency,[4],inactive
same,outcome,[5],inactive
CN(C)c1nc(N(C)C)nc(N(C)C)n1,Potency,[4],inactive
same,outcome,[5],inactive
CN1C2CCC1CC(OC(=O)C(CO)c1ccccc1)C2 (centres undefined),Potency,[4],inactive
same,outcome,[5],inactive
Cn1c(=O)c2[nH]cnc2n(C)c1=O,Potency,[4],inactive
same,outcome,[5],inactive
COc1ccccc1OCC(O)CN1CCN(CC(=O)Nc2c(C)cccc2C)CC1 (centres undefined),Potency,[4],inactive
same,outcome,[5],inactive
CC(C(=O)O)c1cccc(C(=O)c2ccccc2)c1 (centres undefined),Potency,[4],inactive
same,outcome,[5],inactive
CN1CCC(=C2c3ccccc3C=Cc3ccccc32)CC1,Potency,[4],inactive
same,outcome,[5],inactive
CCCNCC(O)COc1ccccc1C(=O)CCc1ccccc1 (centres undefined),Potency,[4],inactive
same,outcome,[5],inactive
COc1ccccc1OCCNCC(O)COc1cccc2[nH]c3ccccc3c12 (centres undefined),Potency,[4],inactive
same,outcome,[5],inactive
Clc1ccccc1C(c1ccccc1)(c1ccccc1)n1ccnc1,Potency,[4],inactive
same,outcome,[5],inactive
NCCCCCC(=O)O,Potency,[4],inactive
same,outcome,[5],inactive
CN(C)C(=O)C(CCN1CCC(O)(c2ccc(Cl)cc2)CC1)(c1ccccc1)c1ccccc1,Potency,[4],inactive
same,outcome,[5],inactive
CC#C[C@]1(O)CC[C@H]2[C@@H]3CCC4=CC(=O)CCC4=C3[C@@H](c3ccc(N(C)C)cc3)C[C@@]21C,Potency,[4],inactive
same,outcome,[5],inactive
CN(C)CCC=C1c2ccccc2C=Cc2ccccc21,Potency,[4],inactive
same,outcome,[5],inactive
OCCN1CCN(CCCN2c3ccccc3Sc3ccc(C(F)(F)F)cc32)CC1,Potency,[4],inactive
same,outcome,[5],inactive
CC(C)C(=O)Nc1ccc([N+](=O)[O-])c(C(F)(F)F)c1,Potency,[4],inactive
same,outcome,[5],inactive
Cn1cnc2c1c(=O)[nH]c(=O)n2C,Potency,[4],inactive
same,outcome,[5],inactive
NCCc1cnc[nH]1,Potency,[4],inactive
same,outcome,[5],inactive
COc1ccc(CCN(C)CCCC(C#N)(c2ccc(OC)c(OC)c2)C(C)C)cc1OC (centres undefined),Potency,[4],inactive
same,outcome,[5],inactive
O=C(CCCN1CCC(O)(c2ccc(Cl)cc2)CC1)c1ccc(F)cc1,Potency,[4],inactive
same,outcome,[5],inactive
CN(Cc1cnc2nc(N)nc(N)c2n1)c1ccc(C(=O)N[C@@H](CCC(=O)O)C(=O)O)cc1,Potency,[6],inactive
NS(=O)(=O)c1cc2c(cc1Cl)NCNS2(=O)=O,Potency,[4],inactive
same,outcome,[5],inactive
Cc1cnc(C(=O)NCCc2ccc(S(=O)(=O)NC(=O)NC3CCCCC3)cc2)cn1,Potency,[7],inactive
same,outcome,[5],inactive
same,Potency,[6],inactive
CC(C)(Oc1ccc(C2CC2(Cl)Cl)cc1)C(=O)O (centres undefined),Potency,[4],inactive
same,outcome,[5],inactive
COC(=O)Nc1nc2ccc(C(=O)c3cccs3)cc2[nH]1,Potency,[4],inactive
same,outcome,[5],inactive
O=C1N(c2ccccc2)c2ccccc2C1(Cc1ccncc1)Cc1ccncc1,Potency,[4],inactive
same,outcome,[5],inactive
Nc1ccn([C@H]2CC[C@@H](CO)O2)c(=O)n1,Potency,[4],inactive
same,outcome,[5],inactive

# Reference: PubChem BioAssay (NCATS)
